LGR2 antag – Drosophila LGR2 receptor signaling inhibition; HEK293 LGR2, CRE-luciferase, bursicon-stimulated, 4 h; inhibition, % at 9.99 µM; actives 0.35% (n = 380,000); AID 720647;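 active = drop in luminescence signal, shown as inhibition above about 50% in the replicate tests, limit read from the data, passing the limit was not always enough; inconclusive = probably only some replicates passing the limit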;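 also: agonist challenge used bursicon conditioned medium at about half maximal strength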
HSP90 inh – blocks HSP90-mediated luciferase refolding in reticulocyte lysate; Rabbit reticulocyte lysate, luciferase refolding luminescence, 3 h; inhibition, % at 5.6 µM; actives 0.91% (n = 290,000); AID 1789;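 active = inhibition above the screen-wide mean plus 3 SD, computed separately per campaign, cut at about 16% in these data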;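 also: 0% = DMSO wells and 100% = 60 µM geldanamycin wells; inhibitors lower the luminescence because luciferase stays unfolded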
TWEAK Fn14 block – blocks TWEAK-Fn14 interaction in a reporter cell assay. TWEAK-stimulated Fn14 reporter cells, luciferase luminescence, 8 h. inhibition, % at 10 µM. actives 2% (n = 360,000); in the data active = inhibition above about 50%
TROY NFkB inh – inhibitors of TROY-dependent NF-kB signaling; Q293 LMP1-TROYcd NF-kB luciferase reporter, 4 h; inhibition, % at 10 µM; actives 0.98% (n = 360,000); AID 1347056;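 active = compounds whose plate-normalised and pattern-corrected inhibition of the luciferase reporter signal at the single screening dose is 50% or more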
HSP90 confirm – HSP90 inhibition, confirmation assay; inhibition, % at 5.9 µM; rabbit reticulocyte lysate, luciferase refolding luminescence, 3 h; actives 64% (n = 2,300); shares compounds with HSP90 inh; in the data active = inhibition above about 18%;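 also: 0% = vehicle wells and 100% = reference inhibitor wells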
luciferase ctr – blocks native firefly luciferase in HSP90 counter-screen. shares compounds with HSP90 inh. purified native firefly luciferase, luminescence. inhibition, % at 5.9 µM. actives 48% (n = 2,300). AID 1847;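 active = inhibition above the mean inhibition of all tested sample wells plus 3 SD, cut at about 10% in these data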;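 also: 0% = DMSO with luciferase and 100% = wells lacking luciferase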
Target sequence (P08659 whole entry, looked up): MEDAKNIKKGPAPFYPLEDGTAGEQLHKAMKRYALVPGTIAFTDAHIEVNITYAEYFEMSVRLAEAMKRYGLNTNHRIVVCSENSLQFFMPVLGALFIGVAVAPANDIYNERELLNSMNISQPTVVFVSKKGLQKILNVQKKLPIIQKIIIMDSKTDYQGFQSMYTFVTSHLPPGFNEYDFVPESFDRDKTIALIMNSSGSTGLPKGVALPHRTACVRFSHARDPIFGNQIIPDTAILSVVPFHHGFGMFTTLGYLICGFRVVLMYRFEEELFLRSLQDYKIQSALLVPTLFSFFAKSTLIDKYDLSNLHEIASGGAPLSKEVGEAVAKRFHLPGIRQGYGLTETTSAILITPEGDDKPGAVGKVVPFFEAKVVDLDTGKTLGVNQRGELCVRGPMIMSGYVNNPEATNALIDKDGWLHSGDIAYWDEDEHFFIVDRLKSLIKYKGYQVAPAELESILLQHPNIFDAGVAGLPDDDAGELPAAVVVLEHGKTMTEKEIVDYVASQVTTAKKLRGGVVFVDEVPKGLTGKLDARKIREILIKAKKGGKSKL
* hit, by the source's call; ? = inconclusive; . = no result given. A selection: hits, their analogues and other compounds. The true share with any hit is near 2.2%.

SMILES	LGR2 antag	HSP90 inh	TWEAK Fn14 block	TROY NFkB inh	HSP90 confirm	luciferase ctr
O=C(CCCCl)NC1=NN(c2ccccc2)C(=O)C1	5	1	24	-54	.	.
Cc1cc(NC(=O)c2ccc3c(c2)OCCO3)no1	.	27*	77*	40	58*	49*
O=C(C1CCOCC1)N1[C@H](CO)[C@H](c2ccccc2)C12CN(Cc1cncnc1)C2	-3	.	.	.	.	.
C/C(=C\c1ccccc1)C(=O)Nc1ccc(Cl)cn1	-29	18*	28	-26	25*	21*
CCn1c(SCC(=O)Nc2nc(-c3ccc(C)cc3)cs2)nnc1-c1ccccc1	.	1	31	41	.	.
C/C(=N\Nc1ccc(C(=O)O)cc1)c1ccc(-n2ccnc2)cc1	-12	18*	30	-33	15	-8
COc1cc(OC)c(NC2=CC(=O)C(=O)c3ccccc32)cc1Cl	-13	44*	18	-4	34*	-6
C[C@H]1CN([C@@H](C)CO)C(=O)Cc2cc(NC(=O)NC3CCCCC3)ccc2O[C@@H]1CN(C)Cc1ccc(C(F)(F)F)cc1	6	.	.	.	.	.
CC1CCCC(NC(=O)CCNC(=O)c2ccc(Cl)cc2)C1C (stereo not given)	-5	.	-5	-28	.	.
CO[C@H]1CN(C)C(=O)c2ccc(NC(C)=O)cc2OC[C@H](C)N(C(=O)CN2CCOCC2)C[C@H]1C	3	.	.	.	.	.
C[C@@H]1CCCCO[C@@H](CN(C)CC2CC2)[C@H](C)CN([C@@H](C)CO)C(=O)c2cc(NC(=O)CCCN(C)C)ccc2O1	-27	.	.	.	.	.
O=C(N/N=C/c1ccccc1[N+](=O)[O-])c1ccc2c(c1)OCCO2	?	22*	22	-16	58*	36*
Cc1cc2ccccc2n1CCNC(=O)c1ccccc1	-25	40*	30	28	51*	-3
Nc1cccc(-c2cc3ccccc3oc2=O)c1	-127	44*	60*	67*	35*	-16
COC(=O)c1ccc2nc(C(C)(C)C)c(Cc3ccc(OC)cc3C)n2c1	14	.	-14	2	.	.
Cc1ccccc1Nc1nc(-c2sc(NC(=O)c3ccccc3)nc2C)cs1	.	59*	.	.	30*	-14
CC(=O)Nc1ccc(/C=N/Nc2nncc3ccccc23)cc1	-39	3	-12	-2	.	.
COc1ccc(CCN(Cc2cccs2)S(=O)(=O)c2ccc(S(=O)(=O)N3CCCCCC3)cc2)cc1OC	14	3	-3	7	.	.
CCC(=O)N1CC2(CN(Cc3ccncc3)C2)c2c(n(C)c3cc(OC)ccc23)[C@H]1CO	-15	.	.	.	.	.
Cc1cc(C)c2c(N)c(C(=O)Nc3nccs3)sc2n1	.	30*	66*	-11	62*	51*
CO[C@@H]1CN(C)C(=O)c2ccc(NC(=O)C3CCOCC3)cc2OC[C@@H](C)NC[C@@H]1C	-13	.	.	.	.	.
O=C(Nc1nc2ccccc2[nH]1)c1cccc(F)c1	-24	26*	36	11	30*	12*
C=CCn1c(NC(=O)c2ccccc2Cl)c(C#N)c2nc3ccccc3nc21	.	49*	13	66*	12	0
CCC(=O)c1ccc(OCc2ccc(C#N)cc2)cc1	-62	-4	-28	-47	.	.
O=C(O)c1cccc(S(=O)(=O)Nc2ccc(-c3ccccc3)cc2)c1	-8	.	-14	-15	.	.
SMILES	LGR2 antag	HSP90 inh	TWEAK Fn14 block	TROY NFkB inh	HSP90 confirm	luciferase ctr
COc1ccc2c(c1)Cc1sc(NC(=O)c3ccccc3)nc1-2	.	18*	-20	-39	-3	-28
COc1cccc(C(=O)Nc2nc3ccccc3[nH]2)c1	.	27*	87*	33	67*	56*
CN1CCN(C(=O)C[C@H]2C[C@H]3c4cc(NS(=O)(=O)c5ccc(F)cc5)ccc4O[C@H]3[C@H](CO)O2)CC1	-19	.	.	.	.	.
O=C(CSc1nc2ccccc2c(=O)n1NC(=O)c1ccccc1)c1ccc(Cl)cc1	.	24*	34	21	-5	-25
C[C@@H]1CN([C@H](C)CO)C(=O)c2cccc(NS(=O)(=O)c3ccc(Cl)cc3)c2O[C@H]1CN(C)S(=O)(=O)c1cccs1	18	.	.	.	.	.
CC12CCC(=O)C=C1CCC1C2C(O)CC2(C)C(c3csc(N)n3)CCC12 (stereo not given)	1	.	12	29	.	.
Cc1ccc(-c2nc(CSCC(=O)N3CCN(c4ccccn4)CC3)c(C)o2)cc1	-11	-2	38	31	.	.
Cc1ccc(C(=O)CSc2cnc3ccccc3n2)cc1C	-17	37*	89*	76*	47*	29*
O=C(Nc1cccc(O)c1)c1cc(-c2ccc3c(c2)OCO3)on1	?	68*	95*	64*	92*	85*
CCc1nnc(N/N=C/c2cccs2)n1N	2	66*	22	-4	-1	-5
COc1ccc(/C=N/NC(=O)c2nn(-c3ccccc3)c(=O)c3c(N)scc23)cc1	.	20*	-9	3	8	-11
C[C@@H]1CN([C@H](C)CO)C(=O)c2cc(C#CC(C)(C)O)cnc2O[C@H]1CN(C)C(=O)CN(C)C	-9	.	.	.	.	.
Cc1ccc(Cl)cc1Nc1nc(-c2sc(NC(=O)c3cccc(Cl)c3)nc2C)cs1	.	65*	.	.	44*	-20
O=C(C1CCCC1)N1CC(=O)N2[C@H](CO)[C@H](c3ccc(-c4cccnc4)cc3)[C@H]2C1	-16	.	.	.	.	.
Cc1ccc(-c2nc3ccc(Cl)cc3n2OC(C)C(=O)O)cc1 (stereo not given)	.	62*	-9	23	-5	-23
Cc1ccc(S(=O)(=O)Nc2ccc3c(c2)CC(=O)N([C@H](C)CO)C[C@H](C)[C@@H](CN(C)S(C)(=O)=O)O3)cc1	-12	.	.	.	.	.
Cc1ccc(C(=O)Nc2ccc(C(=O)O)cc2NC(=O)c2ccc(C)cc2)cc1	7	60*	41	13	55*	37*
COc1cccc2cc(-c3nc4ccccc4o3)c(=O)oc12	-121	19*	29	4	18*	2
Cc1cc(NCC2CCCCC2)nc2ccccc12	-16	-2	-4	-58	.	.
Cc1cccc(N=C2NN=C(c3ccc4c(c3)OCCO4)CS2)c1	3	28*	54*	57*	40*	34*
O=S(=O)(Nc1ccccc1)c1ccc(-c2cnc(C3CC3)o2)cc1	12	4	26	19	.	.
N#CC1=C2C=CC=CN2CC1=O	.	20*	9	23	4	-2
Cc1ccc(C(=O)Nc2nc3ccccc3[nH]2)cc1	89*	86*	97*	71*	89*	85*
Cc1cccc(Nc2nc(-c3ccc4c(c3)OCCO4)cs2)c1	.	47*	70*	66*	-2	-27
CCC(=O)c1ccc(OCC(=O)Nc2ccc(N3CCOCC3)cc2N2CCOCC2)cc1	0	28*	-28	-15	-5	-10
Fc1ccc(CNC(=S)NCc2ccccc2)cc1	-24	1	13	-41	.	.

Source: PubChem BioAssay
